About 8,800 targets were measured; listed, in parts, are those with a hit and a random draw of the rest. About 0.5% of all pairs of compound and target were hits. Unmarked numbers belong to inactive results.
How the values were obtained:
Assay in all cases: log2 fold change, soluble protein after heating vs DMSO (PISA); higher = thermal stabilisation; K562 lysate, 10 uM; active = over 0.2 and 3.5 SD of the protein, either way, in both replicates (recomputed)
erlotinib = compound: C#Cc1cccc(Nc2ncnc3cc(OCCOC)c(OCCOC)cc23)c1 [erlotinib]
Method in brief: (§1)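 Quantification was by TMTpro 16plex LC-MS/MS with equalised channel sums, applied to the supernatant after 21,000xg for 90 min. Samples were crude K562 extract at 1 mg/mL protein in PBS pH 7.4 with 1 mM MgCl2, treated with 10 μM compound for 30 min, heated for 3 min across 48°C-58°C, pooled and brought to 0.5% NP-40 at 4°C. Values are log-two fold changes in thermal stability relative to solvent controls, from duplicates.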

[1] = compound: C/C(=N\NC(=O)C1=CC(=CC=C1)S(=O)(=O)N2CCOCC2)/C3=C(C=CC(=C3)Cl)O
Method in brief: as §1

[2] = compound: C1=CC(=CC=C1C2=NC3=C(N2)C=C(C=C3)C(=O)N)OC4=CC=C(C=C4)Cl
Method in brief: as §1

[3] = compound: C1=CC2=C(C=CC(=C2)/C=C\3/C(=O)NC(=NCC4=CC=CS4)S3)N=C1
Method in brief: as §1

[4] = compound: C1=CC2=NC=CN=C2C=C1/C=C/3\C(=O)NC(=O)S3
Method in brief: as §1

[5] = compound: C1=CC=C(C=C1)C2=NC(=C(N2)C3=CC=NC=C3)C4=CC(=C(C=C4)Cl)O
Method in brief: as §1

[6] = compound: C1=CC=C2C(=C1)C3=NNC4=CC=CC(=C43)C2=O
Method in brief: as §1

[7] = compound: C1CCN(C1)C(=O)NC2=CC=CC(=C2)NC3=NC=C(C(=N3)NCCC4=CN=CN4)Br
Method in brief: as §1

[8] = compound: C1CN(CCC1(CC2=CC=C(C=C2)Cl)N)C3=NC=NC4=C3C=CN4
Method in brief: as §1

IRAK-1-4 Inhibitor I = compound: C1COCCN1CCN2C3=CC=CC=C3N=C2NC(=O)C4=CC(=CC=C4)[N+](=O)[O-] [IRAK-1-4 Inhibitor I]
Method in brief: as §1

Chain of UniProt P03886 (P03886 whole entry, looked up): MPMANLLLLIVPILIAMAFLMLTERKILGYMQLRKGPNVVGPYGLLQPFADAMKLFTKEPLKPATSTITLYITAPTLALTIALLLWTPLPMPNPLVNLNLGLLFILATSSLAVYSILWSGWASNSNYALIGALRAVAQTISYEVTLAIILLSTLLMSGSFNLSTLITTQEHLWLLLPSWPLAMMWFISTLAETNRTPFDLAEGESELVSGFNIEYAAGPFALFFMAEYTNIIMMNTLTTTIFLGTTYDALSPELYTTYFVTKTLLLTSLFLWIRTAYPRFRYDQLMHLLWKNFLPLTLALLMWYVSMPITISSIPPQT
Chain of UniProt Q9H3P2 (Q9H3P2 whole entry, looked up): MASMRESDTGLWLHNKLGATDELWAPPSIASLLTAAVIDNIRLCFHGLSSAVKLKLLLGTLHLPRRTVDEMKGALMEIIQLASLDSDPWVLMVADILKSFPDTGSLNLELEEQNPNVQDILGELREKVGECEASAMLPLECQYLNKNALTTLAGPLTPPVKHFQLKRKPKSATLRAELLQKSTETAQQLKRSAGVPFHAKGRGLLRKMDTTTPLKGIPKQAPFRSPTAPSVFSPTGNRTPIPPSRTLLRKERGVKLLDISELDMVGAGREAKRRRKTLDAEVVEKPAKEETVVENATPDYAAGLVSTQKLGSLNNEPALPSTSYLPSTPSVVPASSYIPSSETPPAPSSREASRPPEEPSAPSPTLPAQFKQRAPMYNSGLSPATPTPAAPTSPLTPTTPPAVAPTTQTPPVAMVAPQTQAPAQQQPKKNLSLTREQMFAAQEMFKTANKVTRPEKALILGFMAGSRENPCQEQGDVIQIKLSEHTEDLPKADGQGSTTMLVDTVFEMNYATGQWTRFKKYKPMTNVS
Chain of UniProt P20585 (P20585 whole entry, looked up): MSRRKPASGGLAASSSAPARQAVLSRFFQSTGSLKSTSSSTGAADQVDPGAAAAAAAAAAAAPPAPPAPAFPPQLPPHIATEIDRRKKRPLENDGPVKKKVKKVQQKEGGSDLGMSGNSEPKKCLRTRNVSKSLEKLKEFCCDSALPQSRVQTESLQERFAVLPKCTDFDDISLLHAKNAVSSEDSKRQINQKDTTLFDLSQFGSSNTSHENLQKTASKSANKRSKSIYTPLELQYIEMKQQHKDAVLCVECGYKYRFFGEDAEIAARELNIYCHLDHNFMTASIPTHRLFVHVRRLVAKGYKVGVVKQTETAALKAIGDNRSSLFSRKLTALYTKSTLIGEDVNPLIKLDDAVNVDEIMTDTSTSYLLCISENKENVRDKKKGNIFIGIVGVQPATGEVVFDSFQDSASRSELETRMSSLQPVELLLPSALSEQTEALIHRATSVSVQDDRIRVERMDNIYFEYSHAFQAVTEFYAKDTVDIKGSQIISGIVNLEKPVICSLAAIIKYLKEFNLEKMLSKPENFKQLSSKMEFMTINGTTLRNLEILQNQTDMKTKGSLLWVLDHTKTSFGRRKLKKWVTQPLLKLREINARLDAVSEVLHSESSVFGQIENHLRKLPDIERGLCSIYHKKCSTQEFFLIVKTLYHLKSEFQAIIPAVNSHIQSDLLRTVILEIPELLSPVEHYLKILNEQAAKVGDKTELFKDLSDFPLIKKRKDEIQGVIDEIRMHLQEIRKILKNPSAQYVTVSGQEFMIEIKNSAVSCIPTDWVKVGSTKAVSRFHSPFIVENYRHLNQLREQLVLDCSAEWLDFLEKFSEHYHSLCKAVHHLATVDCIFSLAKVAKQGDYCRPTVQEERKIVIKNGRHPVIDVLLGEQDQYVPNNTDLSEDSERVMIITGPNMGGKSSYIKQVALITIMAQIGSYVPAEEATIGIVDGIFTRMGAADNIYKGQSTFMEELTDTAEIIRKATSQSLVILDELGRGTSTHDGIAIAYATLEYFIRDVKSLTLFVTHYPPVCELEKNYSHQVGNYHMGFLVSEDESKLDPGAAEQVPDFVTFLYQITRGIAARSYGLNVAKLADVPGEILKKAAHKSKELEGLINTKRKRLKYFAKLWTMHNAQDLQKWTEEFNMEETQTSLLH
Chain of UniProt O76041 (O76041 whole entry, looked up): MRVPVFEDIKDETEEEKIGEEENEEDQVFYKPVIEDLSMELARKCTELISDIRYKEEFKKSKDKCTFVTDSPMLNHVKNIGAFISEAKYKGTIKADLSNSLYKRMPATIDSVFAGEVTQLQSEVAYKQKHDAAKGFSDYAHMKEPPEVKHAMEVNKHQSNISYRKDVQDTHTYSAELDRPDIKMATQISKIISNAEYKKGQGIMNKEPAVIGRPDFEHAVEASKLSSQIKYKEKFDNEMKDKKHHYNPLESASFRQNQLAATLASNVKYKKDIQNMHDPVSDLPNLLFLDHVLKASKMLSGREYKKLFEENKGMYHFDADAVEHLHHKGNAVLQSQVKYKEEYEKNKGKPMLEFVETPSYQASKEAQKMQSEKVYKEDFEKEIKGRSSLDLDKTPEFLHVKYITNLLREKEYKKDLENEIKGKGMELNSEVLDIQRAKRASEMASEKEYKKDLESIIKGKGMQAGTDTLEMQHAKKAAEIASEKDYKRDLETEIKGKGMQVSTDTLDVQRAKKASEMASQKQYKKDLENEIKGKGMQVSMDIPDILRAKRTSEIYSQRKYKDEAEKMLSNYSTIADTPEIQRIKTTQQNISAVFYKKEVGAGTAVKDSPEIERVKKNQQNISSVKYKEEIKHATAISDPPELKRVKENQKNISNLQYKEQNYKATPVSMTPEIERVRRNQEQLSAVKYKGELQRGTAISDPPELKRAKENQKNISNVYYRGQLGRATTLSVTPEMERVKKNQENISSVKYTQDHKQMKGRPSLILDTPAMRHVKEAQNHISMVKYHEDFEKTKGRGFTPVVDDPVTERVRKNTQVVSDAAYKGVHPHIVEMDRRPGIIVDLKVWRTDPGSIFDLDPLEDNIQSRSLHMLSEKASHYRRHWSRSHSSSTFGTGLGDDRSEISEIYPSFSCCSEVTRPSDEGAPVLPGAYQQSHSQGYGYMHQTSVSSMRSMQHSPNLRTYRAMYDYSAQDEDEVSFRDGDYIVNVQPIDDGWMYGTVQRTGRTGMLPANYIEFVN
Chain of UniProt Q9NPF4 (Q9NPF4 whole entry, looked up): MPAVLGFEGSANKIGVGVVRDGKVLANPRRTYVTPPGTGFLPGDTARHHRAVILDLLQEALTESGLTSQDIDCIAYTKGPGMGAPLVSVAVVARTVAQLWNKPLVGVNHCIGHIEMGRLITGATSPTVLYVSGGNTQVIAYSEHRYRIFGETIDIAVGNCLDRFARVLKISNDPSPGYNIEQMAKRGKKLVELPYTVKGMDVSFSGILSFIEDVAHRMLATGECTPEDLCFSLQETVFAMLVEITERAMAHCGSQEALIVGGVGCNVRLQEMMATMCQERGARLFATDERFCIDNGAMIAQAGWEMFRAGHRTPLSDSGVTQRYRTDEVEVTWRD
Chain of UniProt Q9Y530 (Q9Y530 whole entry, looked up): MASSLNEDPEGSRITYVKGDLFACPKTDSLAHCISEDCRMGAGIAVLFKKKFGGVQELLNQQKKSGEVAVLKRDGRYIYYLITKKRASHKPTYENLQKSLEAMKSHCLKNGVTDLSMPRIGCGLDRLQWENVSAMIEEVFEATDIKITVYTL
Chain of UniProt O60829 (O60829 whole entry, looked up): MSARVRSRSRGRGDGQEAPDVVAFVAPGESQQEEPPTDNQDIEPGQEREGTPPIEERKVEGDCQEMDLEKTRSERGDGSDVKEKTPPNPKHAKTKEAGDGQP
Chain of UniProt Q99836 (Q99836 whole entry, looked up): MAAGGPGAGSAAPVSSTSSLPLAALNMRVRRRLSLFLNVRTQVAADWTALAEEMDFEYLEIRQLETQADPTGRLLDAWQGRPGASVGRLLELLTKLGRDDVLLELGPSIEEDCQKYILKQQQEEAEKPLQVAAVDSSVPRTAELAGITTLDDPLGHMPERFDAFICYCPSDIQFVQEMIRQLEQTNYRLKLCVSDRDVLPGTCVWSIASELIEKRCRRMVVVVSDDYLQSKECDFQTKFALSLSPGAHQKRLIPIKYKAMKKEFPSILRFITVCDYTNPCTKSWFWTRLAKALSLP
Chain of UniProt Q9Y5A7 (Q9Y5A7 whole entry, looked up): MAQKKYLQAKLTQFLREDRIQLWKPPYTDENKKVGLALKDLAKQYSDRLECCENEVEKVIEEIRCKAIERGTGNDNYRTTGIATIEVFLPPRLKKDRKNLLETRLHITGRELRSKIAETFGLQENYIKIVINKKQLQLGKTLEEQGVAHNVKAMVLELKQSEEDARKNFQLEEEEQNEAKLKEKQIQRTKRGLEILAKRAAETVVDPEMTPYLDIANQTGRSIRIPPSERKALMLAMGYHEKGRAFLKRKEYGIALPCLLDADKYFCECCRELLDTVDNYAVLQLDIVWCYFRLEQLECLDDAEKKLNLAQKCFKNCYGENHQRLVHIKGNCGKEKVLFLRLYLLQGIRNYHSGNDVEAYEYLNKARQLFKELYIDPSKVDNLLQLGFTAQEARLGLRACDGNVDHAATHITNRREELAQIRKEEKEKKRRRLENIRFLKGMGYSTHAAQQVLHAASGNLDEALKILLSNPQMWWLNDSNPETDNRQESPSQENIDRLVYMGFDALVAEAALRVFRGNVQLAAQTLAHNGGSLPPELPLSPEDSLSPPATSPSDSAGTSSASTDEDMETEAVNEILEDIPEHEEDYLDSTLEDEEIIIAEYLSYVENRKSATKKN
Chain of UniProt Q9UDX5 (Q9UDX5 whole entry, looked up): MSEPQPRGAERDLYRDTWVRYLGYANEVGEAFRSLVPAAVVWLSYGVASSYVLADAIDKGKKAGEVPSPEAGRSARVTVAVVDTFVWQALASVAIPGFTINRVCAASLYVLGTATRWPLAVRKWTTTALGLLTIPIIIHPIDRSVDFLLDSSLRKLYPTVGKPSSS
Chain of UniProt O00483 (O00483 whole entry, looked up): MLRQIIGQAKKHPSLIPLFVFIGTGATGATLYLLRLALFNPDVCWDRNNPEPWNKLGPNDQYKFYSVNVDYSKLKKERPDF
Chain of UniProt Q15843 (Q15843 whole entry, looked up): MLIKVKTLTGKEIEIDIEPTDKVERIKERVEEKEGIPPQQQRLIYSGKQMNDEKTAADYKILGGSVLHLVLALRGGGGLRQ

Row | Target | log2 fold change (erlotinib) | log2 fold change [1] | log2 fold change [2] | log2 fold change [3] | log2 fold change [4] | log2 fold change [5] | log2 fold change [6] | log2 fold change [7] | log2 fold change [8] | log2 fold change (IRAK-1-4 Inhibitor I)
1 | MTA3 (UniProt Q9BTC8) | 0.025 | -0.051 | 0.02 | -0.022 | -0.078 | -0.046 | 0 | 0.004 | 0.025 | 0.012
2 | PARD3 (UniProt Q8TEW0) | 0.1 | -0.288 | 0.051 | -0.146 | -0.029 | 0.021 | 0.007 | 0.067 | 0.017 | 0.028
3 | ORC3 isoform 2 (UniProt Q9UBD5) | -0.006 | -0.048 | -0.046 | 0.004 | 0.053 | -0.011 | -0.045 | -0.015 | -0.007 | -0.008
4 | MSH2 (UniProt P43246) | 0.003 | 0.018 | -0.028 | 0.028 | 0.013 | 0.017 | -0.019 | -0.01 | 0.012 | -0.009
5 | MRPL51 (UniProt Q4U2R6) | -0.067 | -0.05 | -0.027 | 0.08 | -0.036 | -0.039 | 0.036 | -0.006 | -0.09 | 0.001
6 | MSH3 (UniProt P20585) | -0.046 | -0.021 | 0.042 | 0.011 | -0.025 | 0.007 | -0.026 | -0.038 | 0.058 | 0.004
7 | MTMR6 (UniProt Q9Y217) | 0.01 | 0.044 | 0.002 | -0.008 | -0.004 | -0.009 | -0.052 | -0.013 | 0.015 | -0.013
8 | MYD88 isoform 6 (UniProt Q99836) | -0.066 | 0.007 | -0.011 | -0.019 | -0.019 | -0.015 | -0.025 | 0.032 | -0.067 | 0.004
9 | OARD1 (UniProt Q9Y530) | 0.002 | -0.1 | 0.008 | 0.028 | -0.019 | -0.015 | -0.031 | -0.036 | 0.041 | -0.01
10 | NFKBIB (UniProt Q15653) | 0.113 | -0.135 | 0 | 0.03 | 0.025 | -0.026 | 0.06 | 0.016 | -0.008 | 0.052
11 | NEBL (UniProt O76041) | -0.014 | -0.028 | 0.05 | 0.015 | -0.048 | 0.001 | -0.082 | -0.087 | 0.013 | 0.054
12 | NCOR1 (UniProt O75376) | 0.011 | -0.05 | 0.081 | 0.004 | -0.014 | -0.041 | -0.001 | 0.009 | 0.019 | 0.022
13 | MTFP1 (UniProt Q9UDX5) | -0.006 | 0.092 | 0.035 | 0.041 | -0.043 | -0.003 | 0.081 | -0.044 | 0.044 | -0.058
14 | NF1 (UniProt P21359) | 0.072 | -0.031 | -0.02 | -0.056 | -0.008 | -0.003 | -0.089 | 0.017 | 0 | 0.023
15 | MT-ND1 (UniProt P03886) | -0.061 | -0.227 | -0.14 | 0.055 | -0.036 | -0.005 | 0.061 | -0.038 | 0.02 | 0.004
16 | NEDD8 (UniProt Q15843) | 0.018 | -0.019 | 0 | 0.031 | -0.047 | 0.011 | -0.053 | 0.026 | 0.07 | 0

Row | Target | log2 fold change (erlotinib) | log2 fold change [1] | log2 fold change [2] | log2 fold change [3] | log2 fold change [4] | log2 fold change [5] | log2 fold change [6] | log2 fold change [7] | log2 fold change [8] | log2 fold change (IRAK-1-4 Inhibitor I)
17 | OSGEP (UniProt Q9NPF4) | 0.012 | -0.002 | 0.041 | -0.148 | -0.236 (active) | 0.008 | -0.058 | 0.009 | -0.028 | -0.022
18 | NUB1 (UniProt Q9Y5A7) | 0.049 | 0.055 | -0.003 | -0.015 | 0.002 | 0.054 | 0.023 | -0.022 | -0.023 | -0.02
19 | NDUFA4 (UniProt O00483) | 0.038 | 0.092 | -0.012 | 0.055 | 0.009 | 0.055 | 0.046 | 0.012 | 0.001 | -0.01
20 | MXRA7 (UniProt P84157) | -0.001 | 0.062 | 0.118 | 0.17 |  | -0.062 | -0.135 | 0.02 | 0 | -0.043
21 | PAGE4 (UniProt O60829) | -0.423 |  | 0.098 |  | 0.034 | 0.015 |  | -0.068 | -0.095 | -0.034
22 | MYO10 (UniProt Q9HD67) | -0.044 | -0.13 | 0.19 | 0.017 | -0.062 | 0.014 | -0.16 |  |  | 0.102
23 | NUMB isoform 2 (UniProt P49757) |  |  |  |  |  | 0.304 |  |  |  | 0.021
24 | MYO9A isoform 4 (UniProt B2RTY4) | 0.074 | 0.008 | -0.125 | -0.045 | 0.153 | -0.007 | -0.05 |  |  | -0.059
25 | PAPOLG (UniProt Q9BWT3) | 0 | -0.068 | -0.092 | 0.035 |  | 0.055 | 0.041 | -0.086 | 0.104 | 0.136
26 | NR2F2 (UniProt P24468) | -0.007 |  | 0 |  | -0.192 | 0.076 |  |  |  | 0.048
27 | NUDT5 (UniProt C9JYY9) | 0.098 |  | -0.157 |  |  |  |  | -0.069 | 0.034 | 
28 | NFAT5 isoform 4 (UniProt O94916) |  |  |  |  | 0.161 |  |  |  |  | 
29 | MYBL2 (UniProt P10244) | 0.02 | 0.014 | -0.011 | 0.035 |  | 0.005 | 0.078 | -0.013 | -0.036 | 0.009
30 | NELFA (UniProt Q9H3P2) | -0.04 | -0.018 | 0.002 | 0.047 | 0.007 | 0.007 | -0.009 | 0.011 | -0.001 | -0.017
31 | PARD3B (UniProt Q8TEW8) | 0.025 |  | -0.084 |  |  |  |  |  |  | 

From the supplement of paper PMC10849652
